From PubChem BioAssay
MCF10A rereplic = DNA re-replication induction in MCF 10a cells; MCF 10A DNA re-replication, Hoechst nuclear intensity, 48 h; Potency, µM (titrated, usually from 46.1 µM), for the others: at the top dose activity, positive = re-replication, most hits filed as activators; 350,000 compounds, 2.9% hits; also: % of control where 0% means no effect; nearly all actives have a fitted effect of over 50% in size
HT1080 IDH1KD tx = HT-1080 IDH1 knockdown cell toxicity (counter line); HT-1080 IDH1 knockdown viability, ATP luminescence, 48 h; Potency, µM (series often up to 46.1 µM), inactives show top-dose activity, negative = toxicity, most hits filed as cytotoxic; 360,000 compounds, 2% hits; AID 686971;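 also: 0% = DMSO wells and -100% = cell-free medium wells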
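CellTiter-Glo luminescence after 48 h compound exposure at 37 degrees C of IDH1-knockdown HT-1080 cells in 5% FBS RPMI. %Activity scaled between DMSO wells and cell-free media wells, with curves fitted and assigned curve classes.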
KB-V1 cytotox = KB-V1 MDR subline cytotoxicity; Potency, µM (doses to about 46.1 µM), most hits filed as cytotoxic; KB-V1 MDR cells viability, CellTiter-Glo, 72 h; 400,000 compounds, 3.4% hits; also: % is scaled to controls: 0 for no effect and ±100 for the full control effect; nearly all actives have a fitted effect of over 60% in size
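Following 72 h at 37 degrees C with compound, KB-V1 cell viability was read by CellTiter-Glo luminescence, medium being phenol-red-free DMEM plus 10% FBS; concentration-response parameters came from normalized, curve-fitted qHTS data.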
SW480 rereplic = induces DNA re-replication in SW480 colon adenocarcinoma cells. SW480 DNA re-replication, Hoechst DNA content imaging, 48 h. Potency, µM (top dose mostly 46.1 µM), for inactives: at the highest dose re-replication activation, usual class: activators. 340,000 compounds, 1.8% hits; also: % of control where 0% means no effect; nearly all actives have a fitted effect of over 55% in size
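Treated cells incubate 48 hr (37 C, 5% CO2), are stained 40 min with Hoechst, and nuclear fluorescence is enumerated; a rise in nuclei with high DNA signal marks re-replication.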
HT1080NT lethal = kills 2HG-producing HT-1080-NT fibrosarcoma cells | HT-1080-NT fibrosarcoma viability, CellTiter-Glo ATP luminescence, 48 h | Potency, µM (highest dose often 46.1 µM), inactives show at the highest dose activity, negative = less viability, hits mostly cytotoxic | 360,000 compounds, 1.6% hits;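 also: NT is the 2HG producing partner of a matched IDH1 knockdown line; 0% = DMSO-treated cells and -100% = media-only wells without cells; nearly all actives have a fitted effect of over 55% in size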
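Compounds were tested in concentration-response format on HT-1080-NT cells for 48 hours at 37 degrees C. Cell viability came from CellTiter-Glo luminescence; curves were classified by r2, response magnitude and activity.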
KB-3-1 cytotox = KB-3-1 parental cell cytotoxicity. KB-3-1 viability, CellTiter-Glo ATP luminescence, 72 h. Potency, µM (top dose mostly 46.1 µM), most hits filed as cytotoxic. 400,000 compounds, 1.4% hits. AID 1347075; also: % is scaled to controls: 0 for no effect and ±100 for the full control effect; nearly all actives have a fitted effect of over 60% in size
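Multi-concentration cytotoxicity screen in KB-3-1 cells grown in DMEM lacking phenol red with 10% FBS. After 72 h at 37 °C with compound, ATP-dependent luminescence was recorded.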
* marks the source's active call; other numbers are inactive results; i = inactive; ? = inconclusive; . = not tested or not shown; [ ] = another dose, or the depositor's remark. Only some compounds are listed: those with a hit (about 7.9% of all), similar ones and a draw of the others. Calls follow the shape of the dose curve; as a rule, active = well fitted curve in the direction sought with a large enough effect; inconclusive = small, poorly fitted or top-dose-only effect, or another doubt; inactive = no such curve, though single readings can be large; an effect the other way counts as inactive or inconclusive. Potency is read from the fitted curve at half-maximal effect.

SMILES | MCF10A rereplic | HT1080 IDH1KD tx | KB-V1 cytotox | SW480 rereplic | HT1080NT lethal | KB-3-1 cytotox
O=C(Nc1ccncc1)c1ccc(Cl)c(S(=O)(=O)N2CCCCC2)c1 | 13µM* | 8.2µM* | ? | -20% | ? | ?
COCCN(C(=O)CSc1nnc(-c2cccc(F)c2)n1N)c1c(N)n(CC(C)C)c(=O)[nH]c1=O | ? | -2% | i | 2% | -8% | i
COc1ccc(OC)c(NC(=O)c2ccccc2SC)c1 | 2% | 7% | 18µM* | -1% | 24% | i
COc1ccc(C(=O)/C=C2/C(=O)Nc3ccccc32)cc1 | 9.2µM* | ? | i | ? | ? | ?
CN(C)c1ccc(CNC(=O)C2(C)Cc3c(-c4cccc(C(F)(F)F)c4)ccnc3O2)cc1 (stereo not given) | . | 18µM* | ? | . | ? | ?
CCOc1ccc(S(=O)(=O)N2CCc3cc(OC)c(OC)cc3C2)cc1 | -46% | 17% | 2.3µM* | -689% | 7% | i
CC(C)CCNC(=O)c1c[nH]c2ccc(S(=O)(=O)N3CCOCC3)cc2c1=O | 2% | 5% | ? | -16% | 7% | i
CC(NCc1ccc2c(c1)OCO2)C(=O)N1CCc2ccccc21 (stereo not given) | -70% | -3% | 5.2µM* | ? | -4% | i
Cc1nn(Cc2ccc(Cl)cc2Cl)c(C)c1NC(=O)CCl | ? | ? | 18µM* | 18% | ? | 15µM*
Cc1nn(C)c2ncc(C(N)=O)c(Oc3cccnc3)c12 | 1% | 11% | i | -1% | 3% | i
O=C(Cn1cc(C(F)(F)F)cc(Cl)c1=O)Nc1cccc(S(=O)(=O)N2CCCCC2)c1 | -3% | -5% | i | -17% | 3% | i
O=C(Cc1cccc(NC(=O)C2CCCN(C(=O)c3ccccc3)C2)c1)Nc1ccc(C(=O)N2CCOCC2)cc1 (stereo not given) | 9% | 2% | i | ? | 6% | i
COc1ccc(-c2ccc(C(=O)Nc3cc(OC)c(OC)c(OC)c3)c3occc23)c(C)c1 | . | ? | 6.5µM* | . | -28% | ?
Cc1cc(Cl)ccc1N(CC(=O)NCc1ccccc1)S(C)(=O)=O | -20%[9.22 µM] | 0% | i | -10% | -3% | i
O=C(Nc1ccc2oc(-c3ccccc3Cl)nc2c1)c1cncc(Br)c1 | 16µM* | -9% | 5.2µM* | ? | ? | ?
Cn1c(CCCOc2ccc(Cl)cc2Cl)nnc1SCC(=O)Nc1cccc(F)c1 | ? | -24% | i | -1% | ? | i
COCCCNC(=O)C[C@@H]1C[C@@]2(C(=O)OC)CCCCC=C2N(Cc2ccc3c(c2)OCO3)C1=O | . | 27% | ? | . | 19% | i
O=C(CN1CCC(C(=O)c2ccc(F)cc2)CC1)NCc1ccccc1F | 0% | -9% | 9.2µM* | 17% | -23% | ?
COC(=O)[C@]12CCCCC=C1N(Cc1ccc3c(c1)OCO3)C(=O)[C@H](CC(=O)NCC1CCCCC1)C2 | . | -12% | ? | . | -24% | i
O=C(NCc1ccccc1F)c1cccc(NC(=O)N2CCSc3ncccc32)c1 | . | . | i | . | . | i
CCN(Cc1ccccc1)C(=O)Cn1c(C(C)O)nc2ccccc21 (stereo not given) | 0.73µM* | 2% | i | -32% | 1% | i
COc1ccc(OC)c(CCNC(=O)c2ccc(CS(=O)Cc3ccc(Cl)cc3)o2)c1 (stereo not given) | 2% | -6% | i | -2% | -14% | i
Cc1nc(NC(=O)C(C)(C)C)sc1C(=O)Cn1cc(CCCC#N)nn1 | . | 11% | i | . | 14% | i
O=C(N/N=C1\CCCc2c1[nH]c1ccc(Cl)cc21)c1ccncc1 | 21% | ? | i | 27% | ? | ?
COc1ccc(-c2csc(N(CCCN(C)C)C(=O)c3ccc(C(C)(C)C)cc3)n2)cc1 | ? | 16µM* | ? | ? | ? | ?
SMILES | MCF10A rereplic | HT1080 IDH1KD tx | KB-V1 cytotox | SW480 rereplic | HT1080NT lethal | KB-3-1 cytotox
COc1ccc([N+](=O)[O-])cc1NC(=O)C(C)c1ccccc1 (stereo not given) | ? | -5% | i | 3% | -9% | i
CCNC(=O)CSc1nc2ccccc2c(=O)n1-c1cc(OC)ccc1OC | 12% | -7% | 18µM* | -3% | -4% | i
CN(C)S(=O)(=O)c1cccc2c1C(=O)c1ccccc1C2=O | -24% | -9% | i | 21µM* | -1% | i
CN1CCN(C(=S)NC(=O)/C=C/c2cccs2)CC1 | -12% | -1% | i | -33% | -1% | i
O=C1C=CC(=Nc2cccc3c2C(=O)c2ccccc2-3)O1 | ? | -53% | i | 23µM* | 0% | ?
O=C(NCc1cccs1)c1nc2c(nnn2Cc2ccccc2Cl)c(=O)[nH]1 | ? | 3.3µM* | 8.2µM* | ? | 4.6µM* | 5.8µM*
O=C(NCC1CCCO1)c1cc(-c2ccccc2)nc2ccc(Br)cc12 (stereo not given) | 14% | 2% | i | -2% | -4% | i
COc1ccccc1NC(=O)CCCOc1cc(=O)n(C)c2ccccc12 | . | . | ? | . | . | i
Cc1nc2ccccc2c2nc(NC(=O)Cc3ccccc3)nn12 | 22% | 1% | 18µM* | 3% | 3% | ?
C=CCn1c(NC(=O)c2ccc(Br)o2)c(S(=O)(=O)c2ccccc2)c2nc3ccccc3nc21 | 12µM* | -3% | ? | 17% | -6% | i
O=C(Nc1cccc(-n2cccn2)c1)C1CCCN(Cc2cc3ccccc3[nH]2)C1 (stereo not given) | 21µM* | ? | i | ? | ? | i
Cc1cccc(C2=NN(c3ccccc3)[C@H](CO)[C@H]2c2ccc(Cl)cc2)c1 | 2.3µM* | ? | ? | 13µM* | ? | ?
CCOC(=O)/C=C(C)\C=C\c1c[nH]c2ccccc12 | 2% | ? | i | -3% | ? | i
COc1ccc(NC(=O)c2ccc(NC(=O)CSc3nc(N)cc(=O)[nH]3)cc2)cc1 | 9% | -9% | i | -1% | -7% | i
COc1ccc(C(=O)NCCn2cc(SCC(=O)NCc3ccco3)c3ccccc32)cc1 | -22% | ? | ? | ? | -4% | 16µM*
Cc1cccc(C(=O)OCC(=O)NCc2ccc(Cl)cc2)c1 | . | 8% | i | . | -1% | i
Nc1nc(N)c2nc(-c3ccccc3)c(N)nc2n1 | -45% | 2.9µM* | i | 14% | 2.3µM* | i
COc1cc2c(cc1OC)CN(C(=O)c1ccc3nc[nH]c3c1)CC2 | 8.2µM* | 12µM* | i | 5.8µM* | 10µM* | ?
COc1cccc(CCN2C(=O)C(=O)N([C@@H](CNCc3ccccc3)Cc3ccccc3F)C[C@@H]2C(C)(C)C)c1 | 13% | -12% | i | 21%[9.22 µM] | -4% | i
